Most compounds without a hit are left out; they make up all but 2.6% or so of the library.
LGR2 antag = inhibitors of bursicon-induced Drosophila LGR2 receptor cAMP signaling; HEK293 LGR2, CRE-luciferase, bursicon-stimulated, 4 h; inhibition, % at 9.99 µM; 380,000 tested, 0.35% active; AID 720647;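 active means drop in luminescence signal, shown as inhibition above about 50% in the replicate tests, limit read from the data, passing the limit was not always enough; inconclusive means probably only some replicates passing the limit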;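 further: agonist challenge used bursicon conditioned medium at about half maximal strength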
KKLEB cytotox = reduces viability of KKLEB cystic fibrosis airway cells; KKLEB CF airway cells viability, ATPlite luminescence, overnight; stronger effect = lower value; cells stimulated with P. aeruginosa culture filtrate; activity change (cytotoxicity), % at 5 µM; 360,000 tested, 0.36% active;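 active means corrected activity change at or below -50% at 5 µM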
TROY signal inh = blocks TROY-dependent signaling in reporter cells | Q293 LMP1-TROYcd NF-kB luciferase reporter, 4 h | inhibition, % at 10 µM | 360,000 tested, 0.98% active | AID 1347056;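 active means compounds whose plate-normalised and pattern-corrected inhibition of the luciferase reporter signal at the single screening dose is 50% or more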
EWS-Fli block = blocks EWS/Fli oncoprotein-driven transcription; 350,000 tested, 0.67% active; inhibition, % at 12.6 µM; A673 NR0B1-luciferase reporter, viability-normalised;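 active means mean inhibition of at least 50% after viability correction, with every replicate also passing that limit; inconclusive means mean reaches 50% but only one of two replicates passes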;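 further: firefly luciferase signal divided by Alamar Blue viability fluorescence both relative to DMSO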
TWEAK-Fn14 inh = blocks TWEAK-Fn14 interaction in a reporter cell assay; AID 1159606; TWEAK-stimulated Fn14 reporter cells, luciferase luminescence, 8 h; inhibition, % at 10 µM; 360,000 tested, 2% active; in the data active means inhibition above about 50%
CF NFkB inh = cystic fibrosis NF-kB activation inhibition; KKLEB NF-kB-GFP reporter, PAF-induced, GFP fluorescence overnight; inhibition, % at 5 µM; 360,000 tested, 0.86% active; AID 588850;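 active means at least 50% inhibition at 5 µM, scaled per plate between neutral and stimulator controls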;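 further: PAF is a Pseudomonas aeruginosa culture filtrate used as stimulus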
DNA binding = small molecule DNA binding by fluorescence polarization; shares compounds with EWS-Fli block; salmon sperm DNA acridine orange fluorescence polarization; AC35, µM (top dose mostly 68 µM); 640 tested, 2% active;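 active means fitted curve reaches a 35% signal fall AC35 below twice the sample's top valid tested dose, actives reach about 48 µM in these data; inactive means the rest, including activity in the rising direction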;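 further: lower polarization ratio signals compound binding to DNA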
Each line names hits and unclear results; the compound was inactive in the other large screens (follow-up assays come after a bar, where shown).

C[C@@H]1CN([C@@H](C)CO)C(=O)c2cc(NC(=O)C3CCCCC3)ccc2O[C@@H](C)CCCCO[C@@H]1CN(C)CC1CCCCC1	none (no result: KKLEB cytotox, TROY signal inh, TWEAK-Fn14 inh, CF NFkB inh)
CCCCNC1=CC(=O)C(=O)c2ccccc21	EWS-Fli block 54 | DNA binding inactive
C[C@H](CO)N1C[C@H](C)[C@@H](CN(C)CC2CC2)Oc2ccc(NC(=O)c3ccncc3)cc2CC1=O	none (no result: KKLEB cytotox, TROY signal inh, TWEAK-Fn14 inh, CF NFkB inh)
COC(CN(C(=O)CCl)C(C(=O)NC1CCCCC1)c1ccc(Cl)cc1)OC (stereo unspecified)	none (no result: LGR2 antag)
COc1ccc(Cl)cc1S(=O)(=O)Nc1ccc2c(c1)n(C)c(=O)n2C	EWS-Fli block 54 | DNA binding inactive
O=C(O)c1ccc(N/N=C/c2ccc3c(c2)OCO3)cc1	LGR2 antag 101.5, TROY signal inh 82.2, EWS-Fli block 85.3, TWEAK-Fn14 inh 102.0 | DNA binding inactive
Cc1ccc(NC(=O)c2nnn(-c3ccc4c(c3)OCCO4)c2N)cc1	none
CCCCc1c(-c2ccccc2OC)ncn1Cc1ccc(C(C)(C)C)cc1	EWS-Fli block 62.3 (no result: KKLEB cytotox, TROY signal inh, TWEAK-Fn14 inh, CF NFkB inh) | DNA binding inactive
O=C(C[C@H]1CC[C@@H](NS(=O)(=O)c2ccc(F)cc2)[C@H](CO)O1)NCc1ccccc1F	none (no result: KKLEB cytotox, TROY signal inh, TWEAK-Fn14 inh, CF NFkB inh)
Cc1nc(C)c(-c2csc(Nc3ccc(F)cc3)n2)s1	none
CC(=O)Nc1cc2nn(-c3ccccc3)nc2cc1C	none (no result: LGR2 antag)
Nc1sc(-c2ccccc2)cc1-c1n[nH]c(=S)n1C1CCCCC1	EWS-Fli block 59.0 (no result: LGR2 antag) | DNA binding inactive
CC(=O)NC[C@@H]1[C@@H](c2ccc(C3=CCCCC3)cc2)[C@@H](CO)N1C(=O)C1CC1	none (no result: KKLEB cytotox, TROY signal inh, EWS-Fli block, TWEAK-Fn14 inh, CF NFkB inh)
C[C@@H]1CN([C@@H](C)CO)S(=O)(=O)c2ccc(C#Cc3ccncc3)cc2O[C@H]1CN(C)S(=O)(=O)c1ccccc1	EWS-Fli block 72.6 (no result: KKLEB cytotox, TROY signal inh, TWEAK-Fn14 inh, CF NFkB inh) | DNA binding inactive
COc1ccccc1C#Cc1ccc2c(c1)O[C@H](CN(C)Cc1ccncc1)[C@@H](C)CN([C@H](C)CO)S2(=O)=O	none (no result: KKLEB cytotox, TROY signal inh, TWEAK-Fn14 inh, CF NFkB inh)
COc1ccc(-c2cc(-c3ccccc3)c(-c3ccccc3)nn2)cc1	none (no result: KKLEB cytotox, TROY signal inh, TWEAK-Fn14 inh, CF NFkB inh)
COc1ccc(-c2nc(-c3ccc(NC(=O)c4ccc(Br)o4)cc3)no2)cc1OC	none (no result: LGR2 antag, EWS-Fli block)
COc1cccc(S(=O)(=O)Nc2ccc3c(c2)C(=O)N(C)[C@H]2CC[C@@H](CC(=O)O)O[C@@H]2CO3)c1	none (no result: KKLEB cytotox, TROY signal inh, TWEAK-Fn14 inh, CF NFkB inh)
Cc1cc2occ(CC(=O)NCc3cccs3)c2cc1C(C)C	none (no result: LGR2 antag)
CCCN1C(=O)/C(=C/c2nc3ccccc3c(=O)[nH]2)c2ccccc21	EWS-Fli block 84.5 | DNA binding inactive
Cc1ccccc1S(=O)(=O)N1CC[C@@H]2[C@@H](CO)Nc3ccc(-c4ccc(C#N)cc4)cc3[C@@H]21	EWS-Fli block 54 (no result: KKLEB cytotox, TROY signal inh, TWEAK-Fn14 inh, CF NFkB inh) | DNA binding inactive
O=C(CCc1ccccc1)NC(c1cccs1)c1cc(Cl)c2cccnc2c1O (stereo unspecified)	EWS-Fli block 58.4 | DNA binding inactive
C[C@H]1CN([C@@H](C)CO)C(=O)Cc2cc(NC(=O)CCC(F)(F)F)ccc2O[C@H]1CN(C)Cc1ccc(C(=O)Nc2ccccc2N)cc1	EWS-Fli block 53.4 (no result: KKLEB cytotox, TROY signal inh, TWEAK-Fn14 inh, CF NFkB inh) | DNA binding inactive
O=C(O)c1ccc(N/N=C/c2c(F)cccc2Cl)cc1	LGR2 antag 76.3, EWS-Fli block 74.6, TWEAK-Fn14 inh 95.1 | DNA binding inactive
CCOc1ccccc1NC(=S)N1CCN(c2ccccc2)CC1	none (no result: LGR2 antag)
Cc1ccc2[nH]c3c(c2c1)CCCC3C(N)=O (stereo unspecified)	none (no result: LGR2 antag)
C=CCn1c(O)c(N=Nc2ccccc2)c2ccccc21	EWS-Fli block 55 | DNA binding inactive
CC(C)(C)c1ccc(/C=N/Nc2cccc(C(=O)O)c2)cc1	none

Screening data as filed in PubChem BioAssay.
